Shown are actives, neighbours in structure and some others; about 3.6% of the full set was active somewhere.
A549 tox = Nrf2 qHTS screen for inhibitors: counterscreen for cytotoxicity; A549 ARE-Fluc cells, CellTiter-Fluor viability, 18-24 h; Potency, µM (highest dose often 46 µM), usual class: inhibitors; actives 0.16% (n = 390,000); AID 504648, 2011
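A549 ARE_Fluc cells in 5% FBS OPTI-MEM were exposed to compounds in concentration-response for 18-24 h at 37 deg C. Viability was read by CellTiter-Fluor fluorescence (Ex 405/Em 525) after 30 min, before the luciferase read.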
TGFb inhibitor = qHTS for Inhibitors of TGF-b. HepG2 CAGA-GFP TGF-b/SMAD3 reporter, GFP fluorescence, 18 h; TGF-beta stimulated, 500 pg/mL final. Potency, µM (top dose mostly 46.1 µM), most hits filed as inhibitors. actives 1.2% (n = 410,000). AID 588855, 2011; note: nearly all actives have a fitted effect of over 65% in size
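TGF-beta reporter screen: HEPG2 CAGA-GFP, 1% FBS, 500 pg/mL TGF-beta final, 18 h; per-cell GFP summed per well; curves fitted and categorized by class.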
Nrf2 activator = qHTS of Nrf2 Activators. AID 624171, 2012. actives 0.31% (n = 410,000). AREc32 ARE-luciferase reporter (MCF7-derived line), luminescence, 24 h. Potency, µM (titrated, usually from 46.1 µM), most hits filed as activators; note: nearly all actives have a fitted effect of over 65% in size
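For detection, Steady-Glo was added and plates sat 30 min at RT; before that, AREc32_Fluc cells grown overnight in OPTI-MEM/5% FBS had been treated with 23 nL compound for 24 hr at 37 deg C.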
Nrf2 block = Nrf2 qHTS screen for inhibitors; AID 504444, 2011; actives 2.1% (n = 360,000); Potency, µM (highest dose often 46 µM), most hits filed as inhibitors; A549 ARE-Fluc reporter, luciferase luminescence, 18-24 h; note: nearly all actives have a fitted effect of over 60% in size
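A549 ARE_Fluc cells (5000/well, 5% FBS OPTI-MEM) pre-incubated 2 h, then treated with compounds 18-24 h at 37C/5% CO2 in concentration-response. CellTiter-Fluor viability read first; BugLite luciferase luminescence after 15 min at room temperature gives Nrf2 activity.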
HepG2 viability = qHTS for Inhibitors of TGF-b: Cytotox Counterscreen. Potency, µM (titrated, usually from 46.1 µM), hits mostly cytotoxic. HepG2 CAGA-GFP viability, ATP luminescence, 18 h. AID 588856, 2011. actives 0.76% (n = 410,000)
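CellTiter-Glo luminescence gave cytotoxicity after 18 hours at 37 degrees C. The cells were HepG2 CAGA-GFP in 1% FBS DMEM, stimulated with 500 pg/mL TGF-beta after compound addition. %Activity was normalised to no-cell wells (complete cell-killing) and DMSO (no toxicity), and curves were fitted and classified.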
A number is an active result; - = inactive; ? = inconclusive; . = no result given. Calls come from the whole dose curve; as a rule, active = well fitted curve in the direction sought with a large enough effect; inconclusive = small, poorly fitted or top-dose-only effect, or another doubt; inactive = no such curve, though single readings can be large; an effect the other way counts as inactive or inconclusive.

SMILES	A549 tox	TGFb inhibitor	Nrf2 activator	Nrf2 block	HepG2 viability
Cc1cc(N2CCN(c3ccc(C(F)(F)F)cc3[N+](=O)[O-])CC2)c2ccccc2n1	-	10µM	-	-	-
CC(C)CC(CO)N1CCN(C(=O)c2ccccc2)CCC1=O (centres undefined)	-	-	-	-	-
CCN(c1ccc(NC(=O)c2ccc(N3CCCC3=O)cc2)cc1)C(C)C	-	-	-	9.2µM	-
Cc1ccc(-n2ncc(C(=O)NCCN3CCC(Cc4ccccc4)CC3)c2C2CCN(C(=O)OC(C)(C)C)CC2)cc1	?	?	-	?	12.6µM
COc1cccc(-c2csc(N3CCN(C(=S)Nc4ccccc4)CC3)n2)c1	-	-	-	-	-
COc1ccccc1-c1cc(NC=O)c2ncc(-c3cccc(C(F)(F)F)c3)n2c1	.	?	-	.	-
Oc1ccc(N=Nc2ccccc2)o1	-	?	-	?	13µM
O=C(CSc1ncnc2ccccc12)c1ccco1	-	?	2.82µM	-	-
CCCN(CCC)Cc1c(C(=O)N/N=C/c2ccc(Br)cc2)nnn1-c1nonc1N	?	?	-	16.4µM	-
C=CCOc1ccc(C(=O)/C=C2/C(=O)Nc3ccccc32)cc1	-	-	-	-	-
CC(=O)N(/N=C/c1ccc([N+](=O)[O-])o1)c1nc2ccccc2c(=O)n1-c1ccccc1	-	?	?	-	-
COc1ccc2nc(-c3ccc(F)cc3)sc2c1	-	-	-	?	-
O=C1CSC2(C(=O)N(Cc3cccc(F)c3)c3ccccc32)N1c1cccc(C(F)(F)F)c1 (centres undefined)	-	?	-	23.1µM	-
Cc1cc(Nc2cccc(F)c2)nc(NCc2ccccc2)n1	?	?	-	?	-
CCS(=O)(=O)N1CCC(C(=O)OCC(=O)c2ccc(Br)cc2)CC1	-	-	-	-	-
CCOc1ccccc1C1NC(=O)NC(C)=C1C(=O)OC1CCCC1C (centres undefined)	-	-	-	-	-
CCOc1ncccc1C(=O)Nc1ccc(C(=O)Nc2ccc(OC)cc2)cc1	-	-	-	8.2µM	-
CCC(=O)N1CCc2cc(Br)cc(S(=O)(=O)NCCc3cccc(C)c3)c21	-	11.2µM	-	.	-
COc1ccc(C2/C=C\CN(C(=O)Nc3ccc(C(F)(F)F)cc3)CC(=O)N2Cc2ccc(F)cc2)cc1 (centres undefined)	-	?	-	23.1µM	-
Cc1ccc(C2CC(c3cccs3)=NN2C(=O)CSC2=NCCS2)cc1 (centres undefined)	-	?	-	16µM	-
CCn1nc(C(=O)NNC(=O)c2ccccc2)c2ccccc2c1=O	-	-	15.8µM	?	-
CCCN(CCC)C(=O)c1cc2c(=O)[nH]c3ccc(C)cc3c2s1	-	-	-	18µM	-
Cc1cccc(Oc2ccc(NC(=O)c3ccccc3C(=O)O)cc2)c1C	-	-	-	-	-
CC1=CC(C)(C)N2C(=O)C3(NCCc4c3[nH]c3ccccc43)c3cc(C)cc1c32 (centres undefined)	12µM	?	-	?	-
COc1ccc(CNC(=O)COC(=O)CN2C(=O)COc3ccccc32)cc1	-	-	-	-	-
SMILES	A549 tox	TGFb inhibitor	Nrf2 activator	Nrf2 block	HepG2 viability
NC(=S)n1[nH]c(-c2ccc([N+](=O)[O-])cc2)c(N=Nc2ccccc2[N+](=O)[O-])c1=O	-	-	-	-	-
C[n+]1c(/C=C/c2ccc(O)cc2)ccc2ccccc21	-	-	-	-	-
CC(C)Sc1nc2ccccc2c(=O)[nH]1	-	-	-	?	-
Cc1sc(NC(=O)CSc2nc(N)cc(N)n2)c(C#N)c1C	-	-	-	20.6µM	-
CC1SC(=NC(=O)c2ccco2)NC1=O (centres undefined)	-	-	-	-	-
COc1ccc(OC)c(S(=O)(=O)Nc2ccc(-c3ccc4nncn4n3)cc2)c1	-	-	-	?	7.9µM
O=C(/C=C/c1ccc([N+](=O)[O-])cc1)c1ccccc(=O)c1O	?	3.2µM	?	?	-
COc1cccc(-c2csc(N3CCN(C(=S)Nc4ccc(Cl)cc4)CC3)n2)c1	-	?	-	21µM	-
CS(=O)(=O)N(CC(=O)NCCSc1ccccc1)c1ccc2c(c1)OCO2	-	-	-	-	-
Cc1ccc(N=C2C(=O)Nc3ccccc32)cc1	-	-	-	-	-
S=c1[nH]c2cnc(Cl)nc2[nH]1	-	-	-	-	-
NC(CCc1ccccc1)c1csc(NC(=O)Nc2cccc(Cl)c2)n1 (centres undefined)	.	?	-	.	15.8µM
CCN(CC)c1ccc(NC(=O)CCS(=O)(=O)c2cc3c(cc2Cl)NC(=O)CO3)c(C)c1	?	-	-	16µM	-
COc1ccccc1CNC(=O)CCN1C(=O)COc2ccc(C)cc21	-	-	-	-	-
CCC(=O)OCOc1ccc(/C=C2/CCC(CN(C)C)C2=O)cc1 (centres undefined)	-	6.31µM	?	-	-
[O-][n+]1c2ccccc2cc2ccccc21	-	11.2µM	-	-	-
Cc1sc2c(c1C)CN(C(C)(C)C)CN2C(=O)c1ccccc1	-	-	11.2µM	?	-
CN(C)CC(O)COc1cccc(OCC(O)CN(C)C)c1 (centres undefined)	-	-	-	-	-
O=C(Nc1cccnc1Cl)c1cc(-c2ccco2)on1	-	-	10µM	?	-
CC(C)(C)C1CCC(OCC(O)CN2CCN(Cc3ccccc3)CC2)CC1 (centres undefined)	?	?	-	-	11.2µM
Cc1cc(N2CCN(c3ccc([N+](=O)[O-])c4cccnc34)CC2)c2ccccc2n1	-	?	-	-	3.16µM
COc1cc(CNC2CCCC2)cc(Cl)c1OCc1ccccc1F	-	?	-	-	11.2µM
c1ccc(OCCCCn2cnc3ccccc32)cc1	-	?	-	23µM	-
C[N+](C)(CCCCCI)c1ccc(/C=C/c2nc3ccccc3s2)cc1	.	8.91µM	.	.	-

Screens: PubChem, National Center for Advancing Translational Sciences (NCATS)
